# Assay results: PubChem BioAssay AID2284157 (EPA ToxCast)
# Calls of active or inactive are those of the source. How the source made its calls: active means hit-call score of the fitted dose curve at least 0.9, where 1 is the maximum; inactive means score below 0.9.
# Biological target: human Leukotriene Receptor CysLT1, CYSLTR1 (gene 10800) (UniProt Q9Y271)
# Experiment: ERF_FR_GPCR_hCYSLTR1: Eurofins (ERF) G Protein-Coupled Receptor (GPCR) Radioligand Binding LeadHunter Assay for human Leukotriene Receptor CysLT1 Agonism
# Experimental: ERF_FR_GPCR_hCYSLTR1 is a biochemical, single-readout assay that uses extracted gene-proteins in a cell-free assay. Measurements were taken 1 hour after chemical dosing in a 96-well plate. See CysLT1 Human Leukotriene GPCR Binding (Agonist Radioligand) Assay, Cerep.ERF_FR_GPCR_hCYSLTR1 is an assay component calculated from the ERF_FR_GPCR_hCYSLTR1 assay. It is designed to measure radioligand binding using a type of binding reporter as detected by scintillation counting with radiometry technology.Data from the assay component ERF_FR_GPCR_hCYSLTR1 was analyzed at the assay endpoint, ERF_FR_GPCR_hCYSLTR1, in the positive analysis fitting direction relative to DMSO as the negative control and baseline of activity. Using a type of binding reporter, gain-of-signal activity can be used to understand changes in binding as they relate to gene CYSLTR1. To generalize the intended target to other relatable targets, this assay endpoint is annotated to the gpcr intended target family, where the subfamily is leukotriene.
# Human cells are incubated for 60 minutes at room temprature with [3H]LTD4 ligand (0.3 nM) and leukotriene D4 as control inhibitor.Test Sample Requirements: Minimum for 1) Screen: 60 ul of 10 mM stock -OR- 1 mg (pre-weighed) for 10 uM final testing. 2) Dose Response: 90 ul of 10 mM stock -OR- 1 mg (pre-weighed) for a top concentration at 10 uM.
# human Leukotriene Receptor CysLT1, CYSLTR1 (gene 10800), sequence (Q9Y271 whole entry, looked up): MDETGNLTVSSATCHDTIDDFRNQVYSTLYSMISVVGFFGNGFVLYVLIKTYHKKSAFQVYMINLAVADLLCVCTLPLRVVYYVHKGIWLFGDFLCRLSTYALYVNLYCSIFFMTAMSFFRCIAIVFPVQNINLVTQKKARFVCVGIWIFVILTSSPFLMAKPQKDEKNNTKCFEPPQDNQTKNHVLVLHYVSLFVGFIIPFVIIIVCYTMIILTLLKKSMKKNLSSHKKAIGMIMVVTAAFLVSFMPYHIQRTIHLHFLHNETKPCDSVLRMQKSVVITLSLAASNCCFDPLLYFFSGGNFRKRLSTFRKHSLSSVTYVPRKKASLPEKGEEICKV
row,Structure (SMILES),AC50
1,O=C(/C=C/c1ccc(O)cc1)CC(=O)/C=C/c1ccc(O)cc1,5 µM (active)
